# Counter-ions that a name gives are not always drawn.
# Test system: 786-O
# Assay: Euclidean distance of Cell Painting phenotypic profile (signed KS, 77 features) to DMSO centroid (dimensionless distance); 5 or 10 uM (library dependent); higher = stronger phenotypic change vs DMSO (phenoactivity)
# Settings: 48 h
# Outline: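 Five cancer lines, together with a healthy fibroblast line, received library compounds for 48 h at a library-dependent 10 or 5 uM and 0.1% DMSO final. Harmony then derived 77 features from confocal 20X images (9 fields/well) of the stained cells, scoring each as a signed Kolmogorov-Smirnov statistic against same-plate vehicle wells. After plate-position correction, correlation weighting and replicate averaging at the top dose, phenoactivity was taken as each profile's Euclidean distance to the median vehicle profile.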
row,SMILES,Euclidean distance
1,CCCC(=O)OCOC(=O)C1=C(C)NC(C)=C(C(=O)OC)C1c1cccc(Cl)c1Cl (stereo not given) [Clevidipine Butyrate],1.64
2,COc1ccc(CNCc2cccc3ccccc23)cc1,1.72
3,CC[C@H](c1ccc(O)cc1)[C@@H](CC)c1ccc(O)cc1 [Hexestrol],1.62
4,CN[C@@H](C)C(=O)N[C@H](C(=O)N1CCC[C@H]1C(=O)Nc1snnc1-c1ccccc1)C1CCCCC1,0.872
5,O=C(O[C@@H]1C[C@@H]2C[C@H]3C[C@H](C1)N2CC3=O)c1c[nH]c2ccccc12 [Dolasetron Mesylate],1.12
6,CCC(C)n1ncn(-c2ccc(N3CCN(c4ccc(OCC5COC(Cn6cncn6)(c6ccc(Cl)cc6Cl)O5)cc4)CC3)cc2)c1=O (stereo not given) [Itraconazole],4.09
7,Cc1ccc(NC(=O)c2ccc(CN3CCN(C)CC3)cc2)cc1Nc1nc(-c2cccnc2)cs1 [Masitinib (AB1010)],2.6
8,Cn1cnc2c1c(=O)[nH]c(=O)n2C [Theobromine],0.718
9,NC(=O)c1cn(Cc2c(F)cccc2F)nn1 [Rufinamide],1.34
10,CN(C)C(=O)COC(=O)Cc1ccc(OC(=O)c2ccc(NC(=N)N)cc2)cc1 [Camostat Mesilate],1.16
11,COc1ccc2cc3[n+](cc2c1OC)CCc1cc2c(cc1-3)OCO2 [Berberine Sulfate],1.66
12,Cc1cnc(Nc2ccc(OCCN3CCCC3)cc2)nc1Nc1cccc(S(=O)(=O)NC(C)(C)C)c1,4.21
13,COc1cc2nccc(Oc3ccc(NC(=O)NC4CC4)c(Cl)c3)c2cc1C(N)=O [Lenvatinib (E7080)],2.11
14,CC(=O)N1C[C@H](O)C[C@H]1C(=O)O [Oxaceprol],0.691
15,Cc1nc(C#Cc2ccnc(Cl)c2)c(C)n1-c1ccc(OC(F)(F)F)cc1,0.836
16,CO/N=C(\C(=O)N[C@@H]1C(=O)N2C(C(=O)O)=C(CSc3nc(=O)c(O)nn3C)CS[C@H]12)c1csc(N)n1 [Ceftriaxone Sodium Trihydrate],1.01
17,CO[C@@H]1[C@@H](O[C@@H]2O[C@H](C)[C@@H](O[C@H]3C[C@@](C)(O)[C@@H](OC(=O)CC(C)C)[C@H](C)O3)[C@H](N(C)C)[C@H]2O)[C@@H](CC=O)C[C@@H](C)[C@@H](O)/C=C/C=C/C[C@@H](C)OC(=O)C[C@H]1OC(C)=O [Josamycin],1.22
18,OCCN1CCN(CCCN2c3ccccc3Sc3ccc(Cl)cc32)CC1 [Perphenazine],1.95

row,SMILES,Euclidean distance
1,CS(=O)(=O)c1cccc(C[C@H](NC(=O)c2c(Cl)cc3c(c2Cl)CCN(C(=O)c2ccc4ccoc4c2)C3)C(=O)O)c1 [Lifitegrast],1.08
2,N#CC(=C(/N)Sc1ccccc1N)/C(C#N)=C(\N)Sc1ccccc1N,1.54
3,CNCc1cc(-c2ccccc2F)n(S(=O)(=O)c2cccnc2)c1 [Vonoprazan Fumarate (TAK-438)],0.884
4,CCN1CCN(Cc2ccc(Nc3ncc(F)c(-c4cc(F)c5nc(C)n(C(C)C)c5c4)n3)nc2)CC1 [Abemaciclib],4.11
5,Nc1nc2[nH]cnc2c(=S)[nH]1 [Thioguanine],1.65
6,CCC(=O)c1c(O)cc(O)cc1O [Flopropione],1.34
7,C[C@]12CCC(=O)C=C1CC[C@@H]1[C@@H]2[C@@H](O)C[C@@]2(C)[C@H]1CC[C@]2(O)C(=O)CO [Hydrocortisone],0.925
8,C[C@H](CS)C(=O)N1CCC[C@H]1C(=O)O [Captopril],1.01
9,FCOC(C(F)(F)F)C(F)(F)F [Sevoflurane],1.15
10,O=NN(CCCl)C(=O)NC1CCCCC1 [Lomustine],0.894
11,CC(C)[C@H]1CC[C@H](C(=O)N[C@H](Cc2ccccc2)C(=O)O)CC1 [Nateglinide],2.04
12,Cc1ccc(/C(=C\CN2CCCC2)c2cccc(/C=C/C(=O)O)n2)cc1 [Acrivastine],1.08
13,COCCCN1CCC(NC(=O)c2cc(Cl)c(N)c3c2OCC3)CC1 [Prucalopride Succinate],0.846
14,CN(C)Cc1c(C(=O)NCCOc2ccc(C(=O)NO)cc2)oc2ccccc12,2.9
15,Oc1c(Br)cc(Br)c2cccnc12 [Broxyquinoline],0.96
16,O=C(O)c1cc(=O)c2ccccc2o1 [Chromocarb],1.02
17,O=C1N=C(O)NC1(c1ccccc1)c1ccccc1 [Phenytoin sodium],0.57

# Source: the supplement of paper PMC10127200
